In PubChem BioAssay:
Calls of active or inactive are those of the source.

Tests used:
[1] = E. coli DRC41 culture turbidity changes, primary screen, E. coli filamentation inducer project, strain DRC41, OD650, 48 h (AID 1152);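 note: E. coli MC1000 strain DRC41 lacking acrAB efflux pump and sulA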; conditions: E. coli DRC41 (acrAB sulA), higher = more signal, called active from +8 up or from −8 down
[2] = small-molecule binders of probe aLefty1, primary screen, biochemical, small-molecule microarray, 635/667 nm fluorescence (AID 1153); conditions: higher = more signal;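 note: score merges spot fluorescence with signal-to-noise ratio from the scanned slide images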
[3] = PSAC antagonists in infected red cells, primary screen, cell-based, P. falciparum Indochina, OD700, 1 h (AID 1154); conditions: P. falciparum Indochina infected RBC osmotic lysis, higher = more signal, called active from +8 up or from −8 down
[4] = PSAC antagonists in infected red cells, primary screen, cell-based, P. falciparum Indochina, OD700, 2 h (AID 1155);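 note: lysis reports solute entry through the parasite surface anion channel PSAC; channel blockers reduce lysis of infected cells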; conditions: P. falciparum Indochina infected erythrocytes, osmotic lysis OD700; higher = more signal, called active from +8 up or from −8 down
[5] = osmotic lysis modulators in infected erythrocytes, primary screen, PSAC antagonist project, cell-based, P. falciparum Indochina, OD700, 3 h (AID 1156); conditions: higher = more signal, called active from +8 up or from −8 down
[6] = PSAC antagonists in infected red cells, primary screen, cell-based, P. falciparum Indochina, OD700, 18 h (AID 1157); conditions: P. falciparum Indochina infected erythrocytes, osmotic lysis OD700, 18 h; higher = more signal, called active from +8 up or from −8 down
[7] = modulators of S6 phosphorylation in cells, primary screen, cell-based, A549, cytoblot, luminescence, serum-stimulated (AID 1158); conditions: A549 phospho-S6 cytoblot, 5 h, higher = more signal;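 note: serum-stimulated A549 lung adenocarcinoma cells; signal is phosphorylated S6 detected by cytoblot immunostaining with HRP secondary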
[8] = molecular target: NADPH oxidase 2 (Homo sapiens) (UniProt P04839); experiment: NOX2-dependent H2O2 signal modulators, primary screen, NOX inhibitor project, cell-based, HEK293-NOX2, PMA-stimulated, Amplex Red fluorescence (AID 1159); conditions: 45 min, higher = more signal, called active from +8 up or from −8 down; note: test concentration not given here
[9] = molecular target: NADPH oxidase 4 (Homo sapiens) (UniProt Q9NPH5); experiment: NOX4-dependent H2O2 signal modulators, primary screen, NOX inhibitor project, cell-based, HEK293-NOX4, tetracycline-induced, Amplex Red fluorescence (AID 1160); conditions: 45 min, higher = more signal, called active from +8 up or from −8 down
[10] = molecular target: NADPH oxidase 5 (Homo sapiens) (UniProt Q96PH1); experiment: NOX5-dependent H2O2 signal modulators, primary screen, NOX inhibitor project, cell-based, HEK293-NOX5, Amplex Red fluorescence (AID 1161); conditions: HEK293-NOX5, ionomycin, 45 min, higher = more signal
[11] = A549 cell viability effects, profiling panel, calcein-AM fluorescence, 48 h, basal (AID 1162); conditions: higher = more signal; note: test concentration not given here
[12] = adipocyte viability effects, profiling panel, cell-based, 3T3-L1 adipocytes, calcein-AM fluorescence, 48 h, basal (AID 1163); conditions: 3T3-L1 adipocytes viability, higher = more signal; note: test concentration not given here
[13] = HepG2 cell viability effects, profiling panel, calcein-AM fluorescence, 48 h, basal (AID 1164); conditions: higher = more signal; note: test concentration not given here
[14] = MM1S cell viability effects, profiling panel, calcein-AM fluorescence, 48 h, basal (AID 1165); conditions: higher = more signal;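 note: viability of MM1S multiple myeloma cells under basal unstimulated conditions; test concentration not given here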
[15] = basal RPMI8226 viability, no added stimulus, profiling panel, cell-based, calcein-AM fluorescence, 48 h, PK04 Diversity Set (AID 1166); conditions: RPMI8226 myeloma viability, higher = more signal;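 note: cells grown under basal conditions without added stimulus; test concentration not given here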
[16] = basal HepG2 mitochondrial membrane potential changes, profiling panel, cell-based, JC-1 fluorescence, 24 h, 100 nL compound (AID 1167); conditions: higher = more signal; note: test concentration not given here
[17] = basal 3T3-L1 adipocyte mitochondrial potential changes, profiling panel, cell-based, JC-1 fluorescence, 3T3-L1 adipocytes, 24 h, 100 nL compound (AID 1168); conditions: JC-1 mitochondrial fluorescence, higher = more signal, called active from +8 up or from −8 down; note: test concentration not given here
[18] = basal RPMI8226 mitochondrial membrane potential changes, profiling panel, cell-based, JC-1 fluorescence, 24 h, 100 nL compound (AID 1169); conditions: RPMI8226 myeloma, JC-1 mitochondrial potential fluorescence, higher = more signal; note: test concentration not given here
[19] = basal MM1S mitochondrial membrane potential changes, profiling panel, cell-based, JC-1 fluorescence, 24 h, 100 nL compound (AID 1170); conditions: higher = more signal; note: test concentration not given here
[20] = A549 lung cancer cell viability effects, profiling panel, resazurin fluorescence, 24 h, PK04 Diversity Set (AID 1171); conditions: higher = more signal, called active from +8 up or from −8 down; note: test concentration not given here

NADPH oxidase 5 (Homo sapiens), sequence (Q96PH1 whole entry, looked up): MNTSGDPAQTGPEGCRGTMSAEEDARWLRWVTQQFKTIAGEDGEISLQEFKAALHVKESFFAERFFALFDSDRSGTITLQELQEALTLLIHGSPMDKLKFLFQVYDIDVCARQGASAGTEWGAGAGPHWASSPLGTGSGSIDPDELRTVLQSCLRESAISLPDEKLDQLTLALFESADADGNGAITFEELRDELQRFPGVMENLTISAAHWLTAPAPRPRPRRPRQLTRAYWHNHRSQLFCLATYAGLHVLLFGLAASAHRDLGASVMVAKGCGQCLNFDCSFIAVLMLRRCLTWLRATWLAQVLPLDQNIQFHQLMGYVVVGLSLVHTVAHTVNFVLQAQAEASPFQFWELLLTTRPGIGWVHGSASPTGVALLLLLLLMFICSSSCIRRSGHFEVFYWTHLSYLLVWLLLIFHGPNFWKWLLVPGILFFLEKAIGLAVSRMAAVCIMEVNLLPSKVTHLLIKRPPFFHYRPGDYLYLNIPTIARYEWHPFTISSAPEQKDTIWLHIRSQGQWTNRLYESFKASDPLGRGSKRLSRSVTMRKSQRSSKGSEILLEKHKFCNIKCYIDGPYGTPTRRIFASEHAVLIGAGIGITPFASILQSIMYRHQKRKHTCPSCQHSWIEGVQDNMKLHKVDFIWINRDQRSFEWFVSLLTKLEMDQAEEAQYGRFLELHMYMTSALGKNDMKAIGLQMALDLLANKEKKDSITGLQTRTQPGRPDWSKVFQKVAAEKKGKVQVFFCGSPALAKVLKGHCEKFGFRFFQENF
NADPH oxidase 2 (Homo sapiens), sequence (P04839 whole entry, looked up): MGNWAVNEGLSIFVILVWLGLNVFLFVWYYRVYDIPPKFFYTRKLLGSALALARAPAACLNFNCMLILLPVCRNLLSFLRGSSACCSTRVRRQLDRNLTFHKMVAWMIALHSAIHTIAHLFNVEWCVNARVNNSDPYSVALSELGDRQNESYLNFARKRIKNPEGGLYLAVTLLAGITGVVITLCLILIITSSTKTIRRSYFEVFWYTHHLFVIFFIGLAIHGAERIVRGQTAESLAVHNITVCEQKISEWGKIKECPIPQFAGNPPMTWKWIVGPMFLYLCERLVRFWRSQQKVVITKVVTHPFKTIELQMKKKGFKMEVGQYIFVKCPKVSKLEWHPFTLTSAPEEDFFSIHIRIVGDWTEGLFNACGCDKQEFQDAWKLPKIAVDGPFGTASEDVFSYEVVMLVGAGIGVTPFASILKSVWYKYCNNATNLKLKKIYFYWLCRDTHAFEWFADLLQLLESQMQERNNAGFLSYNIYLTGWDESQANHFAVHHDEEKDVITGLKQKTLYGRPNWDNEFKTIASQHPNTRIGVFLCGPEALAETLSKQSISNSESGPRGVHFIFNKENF
NADPH oxidase 4 (Homo sapiens), sequence (Q9NPH5 whole entry, looked up): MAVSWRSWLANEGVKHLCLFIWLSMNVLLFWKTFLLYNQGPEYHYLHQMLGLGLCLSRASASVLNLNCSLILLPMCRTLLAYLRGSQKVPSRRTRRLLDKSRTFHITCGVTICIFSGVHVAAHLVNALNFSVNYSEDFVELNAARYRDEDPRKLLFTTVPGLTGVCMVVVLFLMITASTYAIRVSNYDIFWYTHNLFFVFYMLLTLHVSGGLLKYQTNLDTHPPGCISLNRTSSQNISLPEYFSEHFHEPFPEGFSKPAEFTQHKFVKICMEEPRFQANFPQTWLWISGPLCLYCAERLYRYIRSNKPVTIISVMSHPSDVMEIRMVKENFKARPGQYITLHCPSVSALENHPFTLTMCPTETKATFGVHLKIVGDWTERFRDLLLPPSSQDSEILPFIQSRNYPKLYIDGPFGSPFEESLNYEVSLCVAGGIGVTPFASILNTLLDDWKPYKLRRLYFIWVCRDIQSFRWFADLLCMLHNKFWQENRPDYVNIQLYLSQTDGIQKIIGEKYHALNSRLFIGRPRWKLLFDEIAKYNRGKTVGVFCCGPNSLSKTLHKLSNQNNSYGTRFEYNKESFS

SMILES: O=C1C2C=CC(C(O)c3ccc(F)cc3)N(Nc3ccccc3F)C2C(=O)N1c1ccccc1 (stereo not given)
- z-score [1]: -1.13 (inactive)
- composite z-score [2]: 0.336
- z-score [3]: 6.83 (inactive)
- z-score [4]: 1.4 (inactive)
- z-score [5]: -0.196 (inactive)
- z-score [6]: 0.998 (inactive)
- z-score [7]: -1.06
- z-score [8]: -2.22 (inactive)
- z-score [9]: -4.97 (inactive)
- z-score [10]: -2.17
- z-score [11]: -1.39
- z-score [12]: -1.1
- z-score [13]: -1.47
- z-score [14]: -0.389
- z-score [15]: -0.233
- z-score [16]: -1.73
- z-score [17]: -1.08 (inactive)
- z-score [18]: -0.143
- z-score [19]: 0.396
- z-score [20]: 0.0853 (inactive)

SMILES: CC(C)C[C@@H]1NC(=O)[C@@H]2C[C@H](C(=O)NCCCCCN)[C@H](c3cccc(OCCO)c3)N2C1=O
- z-score [1]: 1.28 (inactive)
- composite z-score [2]: 0.427
- z-score [3]: 3.07 (inactive)
- z-score [4]: -0.74 (inactive)
- z-score [5]: 1.1 (inactive)
- z-score [6]: -2 (inactive)
- z-score [7]: 0.836
- z-score [8]: 1.22 (inactive)
- z-score [9]: 0.74 (inactive)
- z-score [10]: 1.43
- z-score [11]: 0.938
- z-score [12]: 0.624
- z-score [13]: 1.89
- z-score [14]: 0.767
- z-score [15]: 1.26
- z-score [16]: 1.75
- z-score [17]: 0.00134 (inactive)
- z-score [18]: -0.71
- z-score [19]: -0.495
- z-score [20]: -0.217 (inactive)

SMILES: CCCCc1cn(C[C@H](Cc2ccccc2)NC(=O)N[C@H](CO)CCc2oc(C(C)=O)c(C(=O)OC)c2C(=O)OC)nn1
- z-score [1]: 0.135 (inactive)
- composite z-score [2]: 0.086
- z-score [3]: 1.66 (inactive)
- z-score [4]: -0.983 (inactive)
- z-score [5]: 1.21 (inactive)
- z-score [6]: -0.496 (inactive)
- z-score [7]: 0.847
- z-score [8]: -4.81 (inactive)
- z-score [9]: -2.87 (inactive)
- z-score [10]: -2.48
- z-score [11]: -0.601
- z-score [12]: 0.813
- z-score [13]: 0.132
- z-score [14]: 0.787
- z-score [15]: -1.22
- z-score [16]: 0.173
- z-score [17]: 0.273 (inactive)
- z-score [18]: 0.24
- z-score [19]: 1
- z-score [20]: -0.571 (inactive)

SMILES: COc1ccc(CCN2C(=O)[C@@]3(Cc4ccccc42)c2ccccc2C(=O)N(Cc2ccccc2C(F)(F)F)[C@H]3c2ccc(CO)cc2)cc1
- z-score [1]: -0.262 (inactive)
- composite z-score [2]: -0.201
- z-score [3]: 0.074 (inactive)
- z-score [4]: -1.13 (inactive)
- z-score [5]: -1.87 (inactive)
- z-score [6]: -2.07 (inactive)
- z-score [7]: 1.85
- z-score [8]: -1.4 (inactive)
- z-score [9]: -2.08 (inactive)
- z-score [10]: -2.04
- z-score [11]: -0.306
- z-score [12]: 0.885
- z-score [13]: -0.863
- z-score [14]: 0.122
- z-score [15]: -1.57
- z-score [16]: -0.739
- z-score [17]: -0.753 (inactive)
- z-score [18]: 0.923
- z-score [19]: -1.59
- z-score [20]: 0.639 (inactive)

SMILES: COC(=O)[C@@]1(Cc2ccc(OC)cc2)[C@H]2c3cc(C(=O)N4CCCC4)n(Cc4ccc(OC)c(OC)c4)c3C[C@H]2CN1C(=O)c1ccccc1
- z-score [1]: -1.08 (inactive)
- composite z-score [2]: 1.61
- z-score [3]: 4.08 (inactive)
- z-score [4]: 0.81 (inactive)
- z-score [5]: 1.92 (inactive)
- z-score [6]: 0.91 (inactive)
- z-score [7]: 0.0413
- z-score [8]: 0.555 (inactive)
- z-score [9]: 0.235 (inactive)
- z-score [10]: -3.23
- z-score [11]: -0.25
- z-score [12]: 0.525
- z-score [13]: -1.05
- z-score [14]: -0.128
- z-score [15]: -0.808
- z-score [16]: 4
- z-score [17]: 0.0331 (inactive)
- z-score [18]: -0.16
- z-score [19]: -0.602
- z-score [20]: 1.21 (inactive)

SMILES: C=CCNC(=O)[C@@H]1[C@H]2C(=O)O[C@H](c3ccccc3)[C@H](c3ccccc3)N2[C@H](c2ccc(OCCO)cc2)[C@@]12C(=O)Nc1ccc(C#Cc3ccc(OC)cc3)cc12
- z-score [1]: 0.411 (inactive)
- composite z-score [2]: 0.498
- z-score [3]: 3.18 (inactive)
- z-score [4]: 1.46 (inactive)
- z-score [5]: 0.931 (inactive)
- z-score [6]: 0.677 (inactive)
- z-score [7]: 0.278
- z-score [8]: 1.04 (inactive)
- z-score [9]: -1.11 (inactive)
- z-score [10]: 0.959
- z-score [11]: -0.717
- z-score [12]: 1.82
- z-score [13]: -0.969
- z-score [14]: -0.891
- z-score [15]: -1.86
- z-score [16]: -1.12
- z-score [17]: 1.05 (inactive)
- z-score [18]: -0.592
- z-score [19]: -0.913
- z-score [20]: -1.03 (inactive)

SMILES: COC(=O)C(CC#Cc1ccc2c(c1)[C@]1(C(=O)N2)[C@H](c2ccc(O)cc2)N2[C@H](c3ccccc3)[C@H](c3ccccc3)OC(=O)[C@H]2[C@@H]1C(=O)Nc1nc2ccccc2s1)C(=O)OC
- z-score [1]: 1.25 (inactive)
- composite z-score [2]: 0.506
- z-score [3]: 1.11 (inactive)
- z-score [4]: -0.314 (inactive)
- z-score [5]: -0.0671 (inactive)
- z-score [6]: -1.84 (inactive)
- z-score [7]: 2.08
- z-score [8]: 2.11 (inactive)
- z-score [9]: 0.604 (inactive)
- z-score [10]: 2.21
- z-score [11]: 1.37
- z-score [12]: 0.72
- z-score [13]: 1.47
- z-score [14]: 0.247
- z-score [15]: -1.65
- z-score [16]: -1.44
- z-score [17]: -0.719 (inactive)
- z-score [18]: -0.712
- z-score [19]: 0.422
- z-score [20]: -0.351 (inactive)

SMILES: C=CCOC(=O)[C@H]1[C@@H]2C(=O)O[C@@H](c3ccccc3)[C@@H](c3ccccc3)N2[C@@H](c2ccc(OCCOC(=O)[C@@H]3C[C@@H]4C(=O)N[C@@H](CCCC[N+](C)(C)C)C(=O)N4[C@@H]3c3ccc(O)cc3)cc2)[C@]12C(=O)Nc1ccccc12
- z-score [1]: 0.443 (inactive)
- composite z-score [2]: 0.0104
- z-score [3]: -0.906 (inactive)
- z-score [4]: -0.689 (inactive)
- z-score [5]: 4.3 (inactive)
- z-score [6]: -1.58 (inactive)
- z-score [7]: 1.28
- z-score [8]: 2.42 (inactive)
- z-score [9]: 0.568 (inactive)
- z-score [10]: 1.41
- z-score [11]: 1.23
- z-score [12]: 1.53
- z-score [13]: -0.265
- z-score [14]: -1.07
- z-score [15]: 0.95
- z-score [16]: -1.37
- z-score [17]: 0.396 (inactive)
- z-score [18]: -0.923
- z-score [19]: -0.504
- z-score [20]: 1.19 (inactive)

SMILES: O=C1C2C=CC(C(O)C(c3ccccc3)c3ccccc3)N(n3cnnc3)C2C(=O)N1Cc1ccccc1 (stereo not given)
- z-score [1]: -1.48 (inactive)
- composite z-score [2]: 0.169
- z-score [3]: 2.36 (inactive)
- z-score [4]: 1.26 (inactive)
- z-score [5]: -0.218 (inactive)
- z-score [6]: 0.949 (inactive)
- z-score [7]: -0.429
- z-score [8]: 0.67 (inactive)
- z-score [9]: -2.83 (inactive)
- z-score [10]: -0.766
- z-score [11]: -1.03
- z-score [12]: 0.0304
- z-score [13]: -1.13
- z-score [14]: -1.09
- z-score [15]: -0.23
- z-score [16]: -1.26
- z-score [17]: -1.26 (inactive)
- z-score [18]: -0.42
- z-score [19]: 0.153
- z-score [20]: -0.387 (inactive)
